This passage reports growth results from PubChem BioAssay (NCI).

Each structure is given as a SMILES string. About 83,000 compounds went through this panel and 20% of them were active in at least one assay; those are over-represented in the sample as a whole.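 Note: values are percent growth. 100 is the growth of untreated cells, values between 100 and 0 indicate rising inhibition; between -100 and 0 indicates cell death.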 Unmarked numbers belong to inactive results. Active and inactive are the calls of the source. How the source made its calls: active means growth percent below 10; inactive means the rest.

Assay in all cases: NCI-60 one-dose screen, 48 h (100 = growth as untreated, 0 = no growth, -100 = all killed)
What all share (details): 10 µM unless noted

The subject of assay [1] is HCT-15 colon.
In assay [2] the test system is HT29 colon.
Assay [3] concerns SNB-75 CNS.
Assay [4] relates to SNB-19 CNS.
The test system of assay [5] is U251 CNS.
The subject of assay [6] is PC-3 prostate.
Assay [7] concerns SK-MEL-5 melanoma.
Assay [8] has as its system UACC-62 melanoma.
For assay [9], the system named is LOX IMVI melanoma.
The test system of assay [10] is SK-MEL-2 melanoma.
Assay [11] deals with EKVX NSCLC.
In assay [12] the test system is SN12C renal.
Assay [13] deals with UO-31 renal.
Assay [14] deals with TK-10 renal.
Assay [15] has as its system ACHN renal.
The subject of assay [16] is CAKI-1 renal.
Assay [17] concerns A498 renal.
Assay [18] relates to CCRF-CEM leukemia.
Assay [19] deals with MOLT-4 leukemia.
For assay [20], the system named is SK-MEL-28 melanoma.

As to `Cn1cc(-c2nc(N)nnc2-c2c[nH]c3ccc(Br)cc23)c2cc(F)ccc21`, the growth in assay [1] was 77.2%; in assay [2], 104%; in assay [3], 79.9%; in assay [4] it was 88%; in [5], 97.8%; in assay [6], 87.2%. In addition, the growth in assay [7] is 91.5%; in assay [8], 91.7%; in [9], 92.3%; in assay [10], 113%; in [11], 78.5%; in assay [12], 102%. Further, the growth in assay [13] is 58.8%; in [14] it was 131%; in [15], 78.5%; in assay [16] it was 67.8%; in assay [17] it was 98.9%; in assay [18], 83.2%. The growth in assay [19] was 69.4%.
In the case of `O=C(Nc1cccc(C(F)(F)F)c1)N1CCN(c2cc(-c3cn(-c4ccccc4)nc3-c3cccc(O)c3)ccn2)CC1`, the growth in [1] is 22.2%; in assay [2], 24.5%; in assay [3], 71.8%; in [4] it was 57.4%; in assay [5], 48.1%; in assay [6], 28.2%. The growth in [7] was 40.2%; in assay [8], 40%; in [9] it was 25.5%; in assay [20], 55%; in assay [10] it was 43.7%; in [11], 42%. The growth was 49% in assay [12]; 25.3% in [13]; 39.2% in [15]; 51.8% in assay [16]; 49.4% in assay [17]; 21.5% in assay [18]. The growth in [19] was 18.9%.
Take `Cc1ncn(-c2ccc(/C=N/Nc3ccnc4cc(Cl)ccc34)cc2)c1C`: the growth in [1] is -59.4% (active); in [2], -77.5% (active); in assay [3] it was -24.2% (active); in [4], 42.3%; in assay [5] it was -81.7% (active); in [6] it was -21.3% (active). Besides, the growth in assay [7] is -19.7% (active); in [8], -74.4% (active); in assay [20] it was -79.3% (active); in assay [10], -17.3% (active); in [11], 99.8%; in assay [12], -55.8% (active). The growth was -66.9% (active) in [13]; -11.7% (active) in assay [14]; -91.1% (active) in assay [15]; -48.9% (active) in [16]; 86.5% in [17]; 3.17% (active) in [18]. In assay [19], the growth is 1.04% (active).
With `CCS(=O)(=O)Nc1ccc(C(=O)CC2(O)C(=O)Nc3ccccc32)cc1` (configuration not stated), the growth in [1] is 100%; in [2], 113%; in assay [3] it was 69.2%; in [4], 101%; in [5] it was 105%; in [6], 92.4%. Also, the growth in assay [7] is 99.8%; in assay [8] it was 96.9%; in [20] it was 109%; in [10] it was 113%; in assay [11] it was 91.8%; in assay [12], 97.4%. The growth was 67.7% in assay [13]; 122% in assay [14]; 95.3% in [15]; 82.6% in assay [16]; 103% in [17]; 99.7% in assay [18]. Further, the growth in [19] was 102%.
For the molecule `Cc1csc(/N=C(N)/N=C(\N)c2cccc(Br)c2)n1`, the growth in assay [1] is 67%; in assay [2], 97.4%; in assay [3] it was 72.8%; in [4], 79.2%; in assay [5], 91.5%; in assay [6] it was 87.9%. The growth in assay [7] was 97.6%; in [8], 74.5%; in assay [9], 90.4%; in assay [10] it was 101%; in [11] it was 88.9%; in assay [12], 90.7%. Also, the growth is 86.4% in [13]; 149% in assay [14]; 97.7% in assay [15]; 85.7% in assay [16]; 81.5% in assay [17]; 98.6% in assay [18]. Moreover, in [19], the growth is 96.5%.
For `O=C1Nc2cc(Cl)ccc2/C1=C\c1ccc(OCc2ccccc2)cc1`, the growth is 95% in assay [1]; 105% in [2]; 73.3% in assay [3]; 103% in [4]; 104% in assay [5]; 88.2% in assay [6]. Also, the growth in [7] was 97.2%; in [8] it was 95.9%; in assay [9] it was 92.7%; in assay [10], 111%; in assay [11], 100%; in [12] it was 96%. The growth in assay [13] was 76.2%; in assay [14], 154%; in assay [15], 94.8%; in assay [16], 89.3%; in assay [17], 93%; in assay [18], 102%. For the same molecule, the growth in assay [19] is 99.1%.
For `O=C(CSc1nnc(-c2cccs2)n1-c1ccccc1)Nc1ccccc1F`, the growth is 52.7% in [1]; 75.1% in assay [2]; 84.4% in assay [3]; 83.2% in [4]; 89.3% in assay [5]; 93.3% in assay [6]. For the same molecule, the growth in [7] is 91.2%; in assay [8], 57.7%; in [9], 78.9%; in [10], 95.8%; in assay [11] it was 94.6%; in assay [12] it was 99.1%. Moreover, the growth in assay [13] was 77.4%; in assay [14], 110%; in [15], 92.5%; in [16] it was 55.6%; in assay [17], 79.9%; in assay [18], 76.9%. Moreover, the growth in assay [19] is 72%.
On to `O=S(=O)(Oc1ccc(-c2cn3ccoc3n2)cc1)C1CCCCC1`, for which the growth is 62.7% in assay [1]; 96.7% in [2]; 124% in assay [3]; 97.1% in assay [4]; 104% in assay [5]; 91.5% in [6]. The growth was 91.1% in [7]; 85.3% in assay [8]; 100% in assay [20]; 99.4% in assay [10]; 100% in [11]; 103% in assay [12]. Also, the growth was 97.4% in assay [13]; 105% in [14]; 105% in assay [15]; 92.3% in assay [16]; 90% in assay [17]; 87.2% in assay [18]. In assay [19], the growth is 93.5%.
